Source: PubChem BioAssay
Hits are enriched below; roughly 2.2% of the tested compounds scored in any of these assays.
MRP-1 activ = H69AR viability gain despite doxorubicin, primary screen, MRP-1 activator project, H69AR cells, CellTiter-Glo; viability rescue; viability increase, % at 10 µM; actives 0.61% (n = 140,000); AID 799, 2007;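 active = viability gain under doxorubicin at or above a set limit, the compound median plus 3 SD, cut at about 4.7% in these data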;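 also: MRP-1 overexpressing cells given doxorubicin 25 µM after compound pretreatment; 18-22 h compound pretreatment then 72 h with doxorubicin before readout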
FAK inh = FAK kinase inhibitors, primary screen, biochemical | inhibition, %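 (tested at 7 µM)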 | Focal adhesion kinase 1 (Homo sapiens), Q05397 | biochemical FAK kinase activity assay | actives 0.84% (n = 97,000); in the data active = inhibition above about 19%
Target sequence (Q05397 whole entry, looked up): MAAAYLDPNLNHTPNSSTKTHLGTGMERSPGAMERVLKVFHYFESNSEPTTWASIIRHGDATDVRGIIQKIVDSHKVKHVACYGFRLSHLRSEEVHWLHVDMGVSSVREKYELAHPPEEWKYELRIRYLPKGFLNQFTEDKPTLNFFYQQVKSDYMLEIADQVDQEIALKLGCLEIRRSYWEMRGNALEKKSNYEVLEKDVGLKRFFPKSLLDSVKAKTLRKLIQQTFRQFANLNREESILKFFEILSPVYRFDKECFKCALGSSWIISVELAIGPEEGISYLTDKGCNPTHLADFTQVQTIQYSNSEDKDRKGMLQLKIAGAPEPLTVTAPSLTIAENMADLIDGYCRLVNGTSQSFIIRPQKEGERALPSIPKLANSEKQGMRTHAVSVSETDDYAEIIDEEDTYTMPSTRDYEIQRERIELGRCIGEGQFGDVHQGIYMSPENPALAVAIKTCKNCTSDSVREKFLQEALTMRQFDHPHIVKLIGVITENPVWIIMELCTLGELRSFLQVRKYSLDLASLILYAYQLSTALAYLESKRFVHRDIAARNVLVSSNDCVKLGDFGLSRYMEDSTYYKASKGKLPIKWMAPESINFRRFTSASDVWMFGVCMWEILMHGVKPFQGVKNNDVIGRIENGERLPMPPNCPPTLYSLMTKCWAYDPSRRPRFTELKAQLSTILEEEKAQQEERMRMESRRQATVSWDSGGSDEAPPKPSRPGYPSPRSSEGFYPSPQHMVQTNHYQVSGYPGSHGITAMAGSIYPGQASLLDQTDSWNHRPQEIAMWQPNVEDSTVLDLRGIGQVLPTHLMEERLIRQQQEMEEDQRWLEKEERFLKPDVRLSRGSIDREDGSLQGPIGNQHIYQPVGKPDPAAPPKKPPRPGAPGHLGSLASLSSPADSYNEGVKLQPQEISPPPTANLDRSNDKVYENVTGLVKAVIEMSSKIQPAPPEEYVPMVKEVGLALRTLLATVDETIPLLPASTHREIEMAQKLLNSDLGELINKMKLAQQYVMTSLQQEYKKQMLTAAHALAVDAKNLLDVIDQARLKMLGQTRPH
PTPN22 act = LYP phosphatase activators, primary screen, biochemical, DiFMUP fluorescence, 2 µM; recombinant LYP; 0 = plate median, 100 = signal doubled; activation, % at 2 µM; actives 0.11% (n = 96,000);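 active = activation at 2 µM above a set limit, the mean plus 5 SD, cut at about 37% in these data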
MRP reversal = reversal of MRP1-mediated doxorubicin resistance, primary screen, H69AR cells, doxorubicin co-treatment; differential viability (reversal), % at 10 µM; H69AR cells + 2 uM doxorubicin, CellTiter-Glo, 72 h; AID 602, 2007; actives 0.04% (n = 85,000);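 active = viability drop by adding the cancer drug above about 55%, with treated viability meeting a 40% cutoff, limit read from the data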;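 also: larger differential means the compound sensitizes cells more to doxorubicin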
LYP inh 2 = PTPN22 phosphatase inhibitors, primary screen, biochemical, DiFMUP fluorescence, 2 µM | recombinant LYP catalytic domain | actives 0.21% (n = 96,000) | AID 640, 2007 | Tyrosine-protein phosphatase non-receptor type 22 (Homo sapiens), Q9Y2R2 | inhibition, % at 2 µM;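 active = inhibition at 2 µM at or above a set limit, the screen mean plus 3 SD, cut at about 24% in these data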
PLAP activator = PLAP enzyme activators, biochemical, luminescence, HTS; activation fold at 20 µM; purified PLAP enzyme, luminescent substrate read-out; hits give high values; Alkaline phosphatase, placental type (Homo sapiens), P05187; actives 1.2% (n = 96,000); in the data active = activation fold above about 2
PTPN22 act conf = retest of PTPN22 activators, confirmation, biochemical, DiFMUP fluorescence, single concentration | shares compounds with PTPN22 act | Recombinant LYP, activation; zero set by plate's median compound well | activation, % at 2 µM | 100 tested, under 10 active; call rule not given here
Each line names hits and unclear results; the compound was inactive in the other large screens (follow-up assays come after a bar, where shown).

Cc1ccc(C2=NNC(C(O)C(O)C(O)C(O)CO)S2)cc1 (stereo not given)	PLAP activator 2 (no result: MRP reversal)
O=C(CSc1nc2ccccc2s1)Nc1cc(S(=O)(=O)N2CCOCC2)ccc1O	none (no result: FAK inh, PTPN22 act, MRP reversal, LYP inh 2, PLAP activator)
O=C(Nc1ccc2c(c1)C(=O)N(CC1CCCO1)C2=O)c1ccc(Cl)c(Cl)c1 (stereo not given)	PTPN22 act 37.2 | PTPN22 act conf inactive
CC1(C)CC(=O)C2=C(C1)N(Cc1ccco1)C(=O)C2(O)C(F)(F)F (stereo not given)	PTPN22 act 37.4 | PTPN22 act conf inactive
CC1CN(C(=O)/C(C#N)=C2\N=C(NC(=O)c3ccccc3Cl)c3ccccc32)CC(C)O1 (stereo not given)	none (no result: FAK inh, PTPN22 act, MRP reversal, LYP inh 2, PLAP activator)
C=CCN1C(=O)/C(=C/c2ccc(O)cc2)S/C1=N/c1nccs1	none (no result: FAK inh, PTPN22 act, MRP reversal, LYP inh 2, PLAP activator)
Cc1onc(C(=O)N2C(C)CCCC2C)c1[N+](=O)[O-] (stereo not given)	none (no result: FAK inh, PTPN22 act, MRP reversal, LYP inh 2, PLAP activator)
COC(=O)c1ccc2c(=O)sc(N3CCC(C(N)=O)CC3)nc2c1	PTPN22 act 38.6 | PTPN22 act conf inactive
CC(C)CNC(=S)NNC(=O)c1csc2ccccc12	PTPN22 act 37.4 (no result: MRP reversal) | PTPN22 act conf inactive
Cn1c(CCNC(=O)c2ccccc2)nc2cc(NC(=O)c3ccco3)ccc21	none
CCN(CC)CCNc1ncnc2c1[nH]c1ccc(OC)cc12	none (no result: PLAP activator)
COc1cc(OC)cc(-c2cc3nc(C)c(CCC(=O)O)c(=O)n3[nH]2)c1	PTPN22 act 48.8 (no result: MRP reversal) | PTPN22 act conf inactive
CCC(C(=O)NCc1ccccc1OC)n1nc(C)n2c(cc3occc32)c1=O (stereo not given)	none
COc1ccc(-c2nnc(NC(=O)c3ccc(S(=O)(=O)N4CCCc5ccccc54)cc3)o2)cc1	none
COc1cc(OC)c(C2N(C)c3ccccc3N2C)cc1OC	PTPN22 act 39.3 | PTPN22 act conf inactive
CCOC(=O)c1cccc(C(=O)OCC)n1	none
N#C/C(=N\Nc1ccccc1)C(=N)N1CCOCC1	MRP-1 activ 6.8 (no result: FAK inh, PTPN22 act, MRP reversal, LYP inh 2, PLAP activator)
Cc1ccccc1Nc1nnc(SCC(=O)NC2CCCc3ccccc32)s1 (stereo not given)	none (no result: FAK inh, PTPN22 act, MRP reversal, LYP inh 2, PLAP activator)
N#CCSc1nc2ccc(N3CCCCC3)cc2c(=O)n1Cc1ccccc1	MRP-1 activ 4.8
O=C(Cn1nc([N+](=O)[O-])nc1Br)NC(c1ccccc1)c1ccccc1	none (no result: FAK inh, PTPN22 act, MRP reversal, LYP inh 2, PLAP activator)
COc1ccc(/C=N/NC(N)=S)cc1OC(=O)c1cccc2ccccc12	none (no result: MRP reversal)
OCCN1CCN(c2nc(NCc3ccco3)c3ccccc3n2)CC1	none (no result: PLAP activator)
O=C(COc1ccc(Br)cc1CO)Nc1ccccc1F	PTPN22 act 37.7 | PTPN22 act conf inactive
CCOC(=O)CC(=O)CSc1nc2cc(C)ccc2cc1C	none
COc1ncnc2c1cnn2-c1ccccc1	PTPN22 act 37.6 | PTPN22 act conf inactive
O=C(COC(=O)c1cccc(C(=O)OCC(=O)c2ccc(Br)cc2)n1)c1ccc(Br)cc1	PTPN22 act 40.7 (no result: MRP reversal) | PTPN22 act conf inactive
O=C(CCCn1c(=O)[nH]c2cc(Cl)ccc2c1=O)NCCCN1CCCC1	none
CCn1c(-c2ccc3ncccc3c2)n[nH]c1=S	PTPN22 act 42.2 (no result: MRP reversal) | PTPN22 act conf inactive
CCC(=O)c1ccc(N2CCN(C(=O)Cc3ccccc3)CC2)c(F)c1	PTPN22 act 40.9 | PTPN22 act conf inactive
CC[n+]1c(/C=C/C=C/N(C(C)=O)c2ccccc2)sc2cc(OC)ccc21	none (no result: FAK inh, PTPN22 act, MRP reversal, LYP inh 2, PLAP activator)
O=S(=O)(c1ccc(N2CCC(c3ccc(Cl)cc3)=N2)cc1)N(CCO)CCO	PLAP activator 2.2
O=C(Nc1ccc(F)cc1)C(Sc1nc2ccccc2[nH]1)c1ccccc1 (stereo not given)	none (no result: FAK inh, PTPN22 act, MRP reversal, LYP inh 2, PLAP activator)
Cc1cc(C(=O)CN2C(=O)c3cccc(N)c3C2=O)c(C)n1Cc1cccs1	none (no result: MRP reversal)
COc1ccccc1NC(=S)N1CCC(NC(=O)NC23CC4CC(CC(C4)C2)C3)CC1	none (no result: MRP reversal)
Cc1ccc(S(=O)(=O)NCCC(=O)Nc2cccc(Cl)c2)cc1	none (no result: FAK inh, PTPN22 act, MRP reversal, LYP inh 2, PLAP activator)
CCc1nnc(NC(=O)CSc2nc3cccnc3n2C2CCCCC2)s1	MRP-1 activ 4.8
CCS(=O)(=O)N1CCC(C(=O)NCc2ccc(F)cc2Cl)CC1	none
COc1cc(/C=N/NC(=O)Nc2cccc3nsnc23)cc(OC)c1OC	none (no result: MRP reversal)
O=C(Nc1ccccc1)N(Cc1ccccc1)CC(O)C(F)(F)F (stereo not given)	PTPN22 act 49.5 (no result: MRP reversal) | PTPN22 act conf inactive
O=C(NCc1ccco1)Nc1cccs1	PTPN22 act 37.4 | PTPN22 act conf inactive
COc1ccc(-n2cnc3cc(NCc4ccccn4)ccc32)cc1	PTPN22 act 41.6 | PTPN22 act conf inactive
Cc1cc(N2CCOCC2)nc2ccc(NC(=O)CCC(=O)N3CCCCC3)cc12	PTPN22 act 38.0 (no result: MRP reversal) | PTPN22 act conf inactive
CN(C)CCNc1ncnc2c1sc1nc(N3CCOCC3)c3c(c12)CC(C)(C)SC3	PTPN22 act 48.9 | PTPN22 act conf inactive
CN(Cc1ccccc1)c1nc2c(c(=O)n(C)c(=O)n2C)n1CCCc1ccccc1	PLAP activator 2.1
CCc1nn2c(N)c(/C=C3\C=Nc4ccccc43)c(=O)nc2s1	MRP-1 activ 8.2 (no result: FAK inh, PTPN22 act, MRP reversal, LYP inh 2, PLAP activator)
CC(C)(C)c1ccc(C(=O)NC(=S)NCC2CCCO2)cc1 (stereo not given)	none (no result: FAK inh, PTPN22 act, MRP reversal, LYP inh 2, PLAP activator)
Cc1ccc(C(=O)Nc2ccon2)cc1S(=O)(=O)N1CCCC1	none
O=c1c2c(nc3cc(-c4cccc(Cl)c4)[nH]n13)CCC2	PTPN22 act 43.2 | PTPN22 act conf inactive
COc1ccccc1/C=C(/C(=O)OCC(=O)Nc1cc(C)ccc1C)c1ccccc1	none (no result: FAK inh, PTPN22 act, MRP reversal, LYP inh 2, PLAP activator)
O=C(COC(=O)CNS(=O)(=O)c1ccc(F)c(F)c1F)Nc1ccc(OC(F)F)cc1	none (no result: FAK inh, PTPN22 act, MRP reversal, LYP inh 2, PLAP activator)
COC(=O)C1=C(C)NC(=O)CC1c1cc(Br)ccc1F (stereo not given)	PTPN22 act 38.5 | PTPN22 act conf inactive
CCOC(=O)C1CCN(Cc2coc3c(Cl)cc(Cl)cc3c2=O)CC1	PTPN22 act 39.0 | PTPN22 act conf inactive
CC(=O)c1cnc2ncnn2c1C	none (no result: FAK inh, PTPN22 act, MRP reversal, LYP inh 2, PLAP activator)
C/C(Cn1cnc([N+](=O)[O-])n1)=N/NC(=O)COc1c(Cl)cc(Cl)cc1Cl	none (no result: FAK inh, PTPN22 act, MRP reversal, LYP inh 2, PLAP activator)
COc1ccccc1NC(=O)CN1CCN(C(=O)c2ccco2)CC1	PTPN22 act 37.0 (no result: PLAP activator) | PTPN22 act conf inactive
CC(=O)Nc1sc2c(c1C(N)=O)CCCC2	PTPN22 act 45.2 | PTPN22 act conf inactive
Cc1ccccc1C(=O)NC(=S)NCC1CCCO1 (stereo not given)	PTPN22 act 39.0 (no result: MRP reversal) | PTPN22 act conf inactive
